Results filed as inconclusive are left out. Active and inactive are the calls of the source. Unless noted, calls come from the whole dose curve.

For experiment [1], the target named is Estrogen receptor (Homo sapiens) (UniProt P03372). As to the kind of experiment: qHTS assay for small molecule antagonists of estrogen receptor alpha signaling (AID 588513; active = well fitted curve in the direction sought with a large enough effect in the signal ratio, with a control signal flat, not every such curve was filed as active; the % refers to the signal ratio; note: % is set by controls: 0 for no effect and ±100 for the full control effect). In short, it runs like this:
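Beta-lactamase reporter, antagonist mode, HEK 293 GripTite cells; 0.5nM E2 stimulus, 18 h, 37 C; CCF4 dye 2 h RT; fluorescence. IC50 and efficacy from Hill fits, normalized to E2 and DMSO.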
A general note: qHTS replaces the single test concentration by a dilution series.

For experiment [2] the target is unchanged. As to the kind of experiment: qHTS assay for small molecule agonists of estrogen receptor alpha signaling (AID 588514).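 Note: 0% = vehicle only and 100% = reference agonist; nearly all actives have a fitted effect of over 70% in size.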 In outline:
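ER-alpha-UAS-bla GripTite HEK293 cells, 5000/well in 2% charcoal/dextran-stripped FBS medium, treated with compound titrations 18 h at 37 C. CCF4 beta-lactamase read by fluorescence after 2 h RT; normalised to 20 nM 17-beta-estradiol (100%) and DMSO (0%), Hill fit for EC50 and efficacy.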

The target of experiment [3] is Peroxisome proliferator-activated receptor delta (Homo sapiens) (UniProt Q03181). As to the kind of experiment: qHTS assay for small molecule agonists of peroxisome proliferator-activated receptor delta signaling (AID 588534).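 Note: 0% = DMSO basal wells and 100% = positive control agonist at 10 µM.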 In outline:
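Cells carrying a PPAR-delta beta-lactamase reporter were treated with compounds for 18 h at 37 °C in agonist mode. CCF4 fluorescence was read after 2 h; EC50 and efficacy from Hill fits.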

In experiment [4] the target is Peroxisome proliferator-activated receptor gamma (Homo sapiens) (UniProt P37231). Description: qHTS assay for small molecule agonists of peroxisome proliferator-activated receptor gamma signaling (AID 588536; active = well fitted curve in the direction sought with a large enough effect in the signal ratio, with a control signal flat, not every such curve was filed as active; the % refers to the signal ratio;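 note: 0% = DMSO basal wells and 100% = rosiglitazone at 2 µM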). In outline: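 Test agents, titrated, stimulated HEK293 UAS-bla cells overnight (16 h, 37 C). Substrate CCF4 was then added for two hours at room temperature before fluorescence reading.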
Sequence of Peroxisome proliferator-activated receptor gamma (Homo sapiens) (P37231 whole entry, looked up): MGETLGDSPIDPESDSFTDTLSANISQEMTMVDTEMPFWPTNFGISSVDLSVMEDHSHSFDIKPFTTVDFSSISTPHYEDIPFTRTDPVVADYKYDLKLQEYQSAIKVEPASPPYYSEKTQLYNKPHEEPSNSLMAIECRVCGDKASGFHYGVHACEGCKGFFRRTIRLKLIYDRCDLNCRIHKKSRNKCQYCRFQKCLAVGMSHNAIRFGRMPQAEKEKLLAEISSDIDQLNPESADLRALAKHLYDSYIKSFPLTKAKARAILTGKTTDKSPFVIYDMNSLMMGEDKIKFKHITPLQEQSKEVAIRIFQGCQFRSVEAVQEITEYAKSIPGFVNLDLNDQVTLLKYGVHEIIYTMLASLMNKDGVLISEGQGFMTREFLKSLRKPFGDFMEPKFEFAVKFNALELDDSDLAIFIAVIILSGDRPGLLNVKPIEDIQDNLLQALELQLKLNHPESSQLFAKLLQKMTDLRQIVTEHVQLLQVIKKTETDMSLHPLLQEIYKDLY

Experiment [5] concerns the target Vitamin D3 receptor (Homo sapiens) (UniProt P11473). Description: qHTS assay for small molecule antagonists of vitamin D receptor signaling (AID 588541).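 Note: receptor activated by calcitriol during compound treatment; series mostly up to about 77 µM; % is set by controls: 0 for no effect and ±100 for the full control effect.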 In outline:
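Antagonist-mode beta-lactamase reporter assay: HEK293T VDR-UAS-bla cells were exposed to titrated compound alongside 1-alpha,25-dihydroxyvitamin D3 at 3 nM final for 16 h. Values were normalized to the 50 nM agonist control and DMSO basal, with IC50 and efficacy from Hill equation fits.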

Experiment [6] in a line: qHTS assay for small molecule agonists of retinoid X receptor alpha signaling (AID 588544).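 For activation: 0% = DMSO basal wells and 100% = reference agonist.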 The settings on record: HEK293T RXRa-UAS-bla, beta-lactamase reporter, 18 h; 530 nm emission.
Experiment [7] has as its target Retinoic acid receptor RXR-alpha (Homo sapiens) (UniProt P19793). Described as above.
The target of experiment [8] is Thyroid hormone receptor beta (Homo sapiens) (UniProt P10828). Description: qHTS assay for small molecule agonists of thyroid hormone receptor beta signaling (AID 588545).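 Note: 0% = DMSO only and 100% = 10 nM T3.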 In outline:
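Beta-lactamase reporter activity under TR response element control is measured in HEK 293 cells after 18 hrs compound exposure. Signal is ratiometric CCF4 fluorescence, 460/530 nm.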

Experiment [9] is described as follows: qHTS assay for small molecule antagonists of retinoid X receptor alpha signaling (AID 588546; active = well fitted inhibition curve with a large enough effect in the signal ratio, with a control signal flat, not every such curve was filed as active; the % refers to the signal ratio;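 note: cells stimulated with 9-cis-retinoic acid as agonist; % is set by controls: 0 for no effect and ±100 for the full control effect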). The conditions noted are these: HEK293T RXRa-UAS-bla, beta-lactamase ratio, antagonist mode; measured here: W530 green channel, cytotoxicity proxy. In outline:
(§1)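 Beta-lactamase reporter inhibition, read as CCF4 fluorescence ratio (ex 405, em 460/530 nm) after 2 h at RT. HEK293T UAS-bla cells, 2500/well, were stimulated with 9-cis-RA at 500 or 100 nM final alongside test compound for 18 h at 37 C.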

In experiment [10] the target is Retinoic acid receptor RXR-alpha (Homo sapiens) (UniProt P19793). The experiment is described as above. The settings on record: HEK293T RXRa-UAS-bla, beta-lactamase ratio, antagonist mode. In outline: as §1
Sequence of Retinoic acid receptor RXR-alpha (Homo sapiens) (P19793 whole entry, looked up): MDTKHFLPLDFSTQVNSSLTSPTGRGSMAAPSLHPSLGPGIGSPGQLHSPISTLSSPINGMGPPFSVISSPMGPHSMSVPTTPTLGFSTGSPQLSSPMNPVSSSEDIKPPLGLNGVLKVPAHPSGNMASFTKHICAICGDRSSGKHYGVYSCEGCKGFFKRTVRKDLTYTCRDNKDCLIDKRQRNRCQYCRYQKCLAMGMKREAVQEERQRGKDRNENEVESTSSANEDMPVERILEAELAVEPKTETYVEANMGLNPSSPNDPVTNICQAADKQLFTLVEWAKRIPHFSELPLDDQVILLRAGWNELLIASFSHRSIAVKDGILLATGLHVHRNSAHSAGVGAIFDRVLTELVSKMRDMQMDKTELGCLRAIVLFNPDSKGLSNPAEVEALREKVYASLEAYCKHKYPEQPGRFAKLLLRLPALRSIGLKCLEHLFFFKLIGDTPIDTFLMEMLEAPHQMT
The target in experiment [11] is Thyroid hormone receptor beta (Homo sapiens) (UniProt P10828). As to the kind of experiment: qHTS assay for small molecule antagonists of thyroid hormone receptor beta signaling (AID 588547; active = well fitted inhibition curve with a large enough effect in the signal ratio, with a control signal flat, not every such curve was filed as active; the % refers to the signal ratio;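 note: cells stimulated with 0.4 nM T3 agonist during compound exposure; series mostly up to about 77 µM; % is set by controls: 0 for no effect and ±100 for the full control effect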). The settings on record: TR-UAS-bla HEK293, beta-lactamase ratio, antagonist mode, 18 h. In short, it runs like this: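 Inhibition of T3-driven (0.4nM final) beta-lactamase reporter activity was measured over 0.59 nM to 92 uM compound after 18 h at 37 C. The cells were GripTite HEK293 TR-UAS-bla in charcoal/dextran-stripped serum, with CCF4 ratio read-out and IC50 from Hill fits.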
Sequence of Thyroid hormone receptor beta (Homo sapiens) (P10828 whole entry, looked up): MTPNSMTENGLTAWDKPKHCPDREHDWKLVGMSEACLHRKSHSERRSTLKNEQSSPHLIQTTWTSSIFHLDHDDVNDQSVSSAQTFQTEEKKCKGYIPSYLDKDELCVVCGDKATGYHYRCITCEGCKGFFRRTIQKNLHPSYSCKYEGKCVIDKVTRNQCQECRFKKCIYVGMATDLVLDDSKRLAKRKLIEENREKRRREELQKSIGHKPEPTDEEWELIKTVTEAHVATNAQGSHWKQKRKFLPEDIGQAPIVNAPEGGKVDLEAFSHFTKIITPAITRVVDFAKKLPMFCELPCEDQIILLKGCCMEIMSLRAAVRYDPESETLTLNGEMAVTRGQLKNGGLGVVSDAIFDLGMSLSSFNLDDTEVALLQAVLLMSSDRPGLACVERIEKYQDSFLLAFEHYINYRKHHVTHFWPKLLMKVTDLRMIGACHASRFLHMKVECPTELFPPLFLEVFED

Experiment [12] is described as follows: qHTS assay for small molecule activators of the p53 signaling pathway (AID 651743; active = well fitted activation curve with a large enough effect in the signal ratio, not every such curve was filed as active; the % refers to the signal ratio; note: series mostly up to about 92 µM; % of control where 0% means no effect). The conditions noted are these: HCT-116 p53RE-bla, beta-lactamase FRET ratio, 16 h; activation: stronger effect = higher value. In short, it runs like this:
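Read-out is fluorescence intensity from the LiveBLAzer B/G FRET substrate, added for 2 hours at room temperature after HCT-116 p53RE-bla cells had been incubated with compounds for 16 hours at 37 C.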

The nature of experiment [13]: qHTS assay for environmental chemicals that activate the Aryl hydrocarbon Receptor (AhR) signaling pathway (AID 651777; active = well fitted curve in the direction sought with a large enough effect; an effect the other way counts as inactive or inconclusive; note: % of control where 0% means no effect; nearly all actives have a fitted effect of over 15% in size). The conditions noted are these: 1A2-DRE human hepatoma cells, luciferase, 24 h; activation: stronger effect = higher value. In short, it runs like this:
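Luminescence (One-Glo, 30 min, room temperature) reports AhR-driven luciferase in stably transfected human hepatoma cells bearing DRE and CYP1A2 promoter. Cells (1,200/well) were treated with compound for 24 hr at 37 C in qHTS format.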

For experiment [14], the target named is Peroxisome proliferator-activated receptor alpha (Homo sapiens) (UniProt Q07869). Description: qHTS assay for small molecule agonists of the peroxisome proliferator-activated receptor alpha (PPARalpha) signaling pathway (AID 651778; active = well fitted curve in the direction sought with a large enough effect; an effect the other way counts as inactive or inconclusive; note: % of control where 0% means no effect). The settings on record: PathHunter PPARalpha complementation, chemiluminescence, 6 h; max response: stronger effect = higher value. In outline: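 Chemiluminescence from complemented enzyme reported PPARalpha activation in cells after 6 hr of compound treatment at 37 C. The detection reagent was incubated for 60 min at room temperature, and compounds were scored as agonists.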
Sequence of Peroxisome proliferator-activated receptor alpha (Homo sapiens) (Q07869 whole entry, looked up): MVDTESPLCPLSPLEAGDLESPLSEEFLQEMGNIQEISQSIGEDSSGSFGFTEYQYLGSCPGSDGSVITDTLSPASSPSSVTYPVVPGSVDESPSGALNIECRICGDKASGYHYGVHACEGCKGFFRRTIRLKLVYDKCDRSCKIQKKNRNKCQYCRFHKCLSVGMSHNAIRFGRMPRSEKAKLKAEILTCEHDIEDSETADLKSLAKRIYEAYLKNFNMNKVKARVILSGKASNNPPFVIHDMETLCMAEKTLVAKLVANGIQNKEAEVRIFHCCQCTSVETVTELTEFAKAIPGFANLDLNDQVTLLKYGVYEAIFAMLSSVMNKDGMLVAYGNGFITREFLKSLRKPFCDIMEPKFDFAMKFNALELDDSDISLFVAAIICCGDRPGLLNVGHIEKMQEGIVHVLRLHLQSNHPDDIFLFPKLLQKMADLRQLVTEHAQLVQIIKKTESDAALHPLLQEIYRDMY

Experiment [15] is described as follows: qHTS assay for small molecule agonists of the antioxidant response element (ARE) signaling pathway measured by Nrf2-dependant transcriptional activity (AID 720636; active = well fitted curve in the direction sought with a large enough effect in the repeat runs; an effect the other way counts as inactive or inconclusive; note: % of control where 0% means no effect). In outline:
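Nrf2-dependent transcription read as ONE-Glo luciferase signal from ARE-luc HepG2 reporter cells after 16 hr compound treatment at 37 C, 5% CO2, in assay medium with 1% dialyzed FBS.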

A short description of experiment [16]: qHTS assay for small molecule agonists of the antioxidant response element (ARE) signaling pathway measured by Nrf2-dependant transcriptional activity - cell viability counter screen (AID 720653; active = well fitted curve in the direction sought with a large enough effect in the repeat runs; an effect the other way counts as inactive or inconclusive; note: % is set by controls: 0 for no effect and ±100 for the full control effect). The conditions noted are these: ARE-bla HepG2 viability, CellTiter-Glo ATP luminescence, 16 h; max response: stronger effect = lower value. In short, it runs like this:
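Cytotoxicity counter screen: intracellular ATP quantified by CellTiter-Glo luminescence in the same ARE-bla HepG2 plates, after 16 h compound exposure and a 2 h beta-lactamase substrate step.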

A short description of experiment [17]: qHTS assay for cell viability of HEK293 cells (AID 743288; active = well fitted curve in the direction sought with a large enough effect; an effect the other way counts as inactive or inconclusive; note: % is set by controls: 0 for no effect and ±100 for the full control effect; nearly all actives have a fitted effect of over 50% in size). The conditions noted are these: ATP luminescence (CellTiter-Glo), 18 h; max response: stronger effect = lower value. In short, it runs like this: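 Environmental chemicals tested in qHTS format against parental HEK293 cells; 18 h treatment, 37 C; read-out ATP luminescence (CellTiter-Glo), 30 min RT development.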

Experiment [18] in a line: qHTS assay for cell viability of the p53RE-bla HCT-116 cell line (AID 743292; active = well fitted curve in the direction sought with a large enough effect; an effect the other way counts as inactive or inconclusive; note: % is set by controls: 0 for no effect and ±100 for the full control effect; nearly all actives have a fitted effect of over 55% in size). In short, it runs like this: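 ATP-based luminescent viability (CellTiter-Glo, 30 min RT) after 16 h compound treatment at 37 C of p53RE-bla HCT-116 cells, seeded at 4,000 cells/well and rested 5 h before dosing.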
Experiment [19] addresses Nuclear receptor subfamily 1 group I member 2 (Rattus norvegicus) (UniProt Q9R1A7). Description: qHTS assay for small molecule activators of the rat pregnane X receptor (rPXR) signaling pathway (AID 651751; call rule not given here; note: 0% is about no effect). The conditions noted are these: rPXR reporter cells, luciferase (One-Glo), 24 h.
Experiment [20] concerns the target Peroxisome proliferator-activated receptor gamma (Homo sapiens) (UniProt P37231). As to the kind of experiment: qHTS assay for small molecule antagonists of peroxisome proliferator-activated receptor gamma signaling (AID 588537; active = well fitted inhibition curve with a large enough effect in the signal ratio, with a control signal flat, not every such curve was filed as active; the % refers to the signal ratio;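 note: reporter cells co-stimulated with 50 nM rosiglitazone agonist during compound treatment; % of control where 0% means no effect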). In short, it runs like this: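 Antagonist mode, beta-lactamase reporter in HEK293; charcoal/dextran FBS 1%; 3000 cells/well, 37 C 6-6.5 h; cpd titration + rosiglitazone 50 nM final, 16 h 37 C; CCF4, 2 h RT; 460/530 nm; Hill fit → IC50, efficacy.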

Sequence of Vitamin D3 receptor (Homo sapiens) (P11473 whole entry, looked up): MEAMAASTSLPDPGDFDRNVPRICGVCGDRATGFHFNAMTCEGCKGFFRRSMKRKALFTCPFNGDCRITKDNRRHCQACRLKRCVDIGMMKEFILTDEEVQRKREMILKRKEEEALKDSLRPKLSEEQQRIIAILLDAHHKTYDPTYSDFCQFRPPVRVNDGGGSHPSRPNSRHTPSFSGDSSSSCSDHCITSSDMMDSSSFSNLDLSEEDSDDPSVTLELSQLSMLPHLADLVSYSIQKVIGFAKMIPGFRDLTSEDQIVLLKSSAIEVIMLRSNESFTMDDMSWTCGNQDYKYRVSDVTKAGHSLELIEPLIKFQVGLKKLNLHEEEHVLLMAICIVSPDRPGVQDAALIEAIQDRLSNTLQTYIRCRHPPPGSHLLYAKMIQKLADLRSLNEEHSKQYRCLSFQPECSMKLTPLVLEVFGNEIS
Sequence of Nuclear receptor subfamily 1 group I member 2 (Rattus norvegicus) (Q9R1A7 whole entry, looked up): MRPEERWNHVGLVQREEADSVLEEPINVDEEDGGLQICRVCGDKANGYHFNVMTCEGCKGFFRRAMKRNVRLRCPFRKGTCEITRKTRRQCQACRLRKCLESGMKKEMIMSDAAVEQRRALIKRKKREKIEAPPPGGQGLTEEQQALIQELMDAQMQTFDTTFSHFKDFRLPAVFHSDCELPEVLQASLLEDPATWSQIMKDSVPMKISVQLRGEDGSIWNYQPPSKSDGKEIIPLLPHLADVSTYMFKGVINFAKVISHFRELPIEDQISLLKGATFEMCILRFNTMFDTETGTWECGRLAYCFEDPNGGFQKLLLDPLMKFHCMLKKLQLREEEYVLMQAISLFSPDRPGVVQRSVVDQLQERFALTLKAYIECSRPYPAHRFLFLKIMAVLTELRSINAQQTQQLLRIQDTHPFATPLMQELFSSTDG
Sequence of Estrogen receptor (Homo sapiens) (P03372 whole entry, looked up): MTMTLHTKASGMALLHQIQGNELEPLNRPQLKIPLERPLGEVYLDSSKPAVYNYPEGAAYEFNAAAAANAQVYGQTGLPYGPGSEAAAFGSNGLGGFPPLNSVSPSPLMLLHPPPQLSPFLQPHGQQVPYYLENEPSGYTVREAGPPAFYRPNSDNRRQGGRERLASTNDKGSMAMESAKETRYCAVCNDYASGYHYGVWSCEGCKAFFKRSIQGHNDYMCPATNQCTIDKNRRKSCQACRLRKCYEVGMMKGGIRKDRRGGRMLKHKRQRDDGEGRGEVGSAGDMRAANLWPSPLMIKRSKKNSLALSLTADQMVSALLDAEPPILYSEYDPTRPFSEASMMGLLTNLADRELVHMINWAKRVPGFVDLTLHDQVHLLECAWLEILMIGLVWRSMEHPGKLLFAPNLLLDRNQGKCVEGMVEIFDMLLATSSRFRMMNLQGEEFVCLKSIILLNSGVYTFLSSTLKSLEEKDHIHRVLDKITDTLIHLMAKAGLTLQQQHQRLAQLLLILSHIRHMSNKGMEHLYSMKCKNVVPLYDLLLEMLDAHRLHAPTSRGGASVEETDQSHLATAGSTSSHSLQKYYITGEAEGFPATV
Sequence of Peroxisome proliferator-activated receptor delta (Homo sapiens) (Q03181 whole entry, looked up): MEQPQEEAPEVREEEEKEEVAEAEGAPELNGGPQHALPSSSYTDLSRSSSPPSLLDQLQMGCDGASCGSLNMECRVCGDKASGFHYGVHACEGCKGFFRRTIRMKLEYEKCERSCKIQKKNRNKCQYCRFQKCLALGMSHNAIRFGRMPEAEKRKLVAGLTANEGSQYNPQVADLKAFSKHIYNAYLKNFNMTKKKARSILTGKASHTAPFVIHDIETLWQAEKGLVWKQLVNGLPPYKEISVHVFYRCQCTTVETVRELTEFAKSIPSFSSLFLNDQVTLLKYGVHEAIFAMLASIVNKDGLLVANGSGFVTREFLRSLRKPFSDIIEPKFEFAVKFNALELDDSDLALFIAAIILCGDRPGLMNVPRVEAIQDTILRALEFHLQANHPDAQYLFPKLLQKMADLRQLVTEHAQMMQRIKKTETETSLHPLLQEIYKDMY

Consider `CCOP(=O)(OCC)SCSC(C)(C)C`, for which the Potency entry in [1], in experiment [2], in [4], in [5], in [7] and in [8] was “inactive” in each case. Besides, the Potency entry in experiment [15] and in [18] was “inactive” each time. The outcome in experiment [3] was inactive. Moreover, the max response in [6] is 4.09%; in [9], -15.4%; in experiment [10], -1.69% (inactive); in experiment [14] it was 0.241% (inactive); in experiment [16], 4.97% (inactive); in [17], -8.78% (inactive). Further, the max response in [19] was 1.41% (inactive). For the same compound, the activity change % (negative = inhibition) in experiment [11] was -1.18% (inactive). Besides, the activation in experiment [12] is -4.41% (inactive); in experiment [13] it was -0.964% (inactive).
As to `CNC(=O)Oc1ccc(N(C)C)c(C)c1`, the Potency entry in experiment [1], in experiment [2], in [20], in experiment [5], in experiment [7] and in experiment [8] was “inactive” each time. In addition, the Potency result in [18] was “inactive”. Further, the compound was called inactive in [3]. The max response was -30.4% in [6]; -12.9% in experiment [9]; -2.96% (inactive) in experiment [14]; 5.88% (inactive) in experiment [16]; -1.07% (inactive) in [17]; 2.85% (inactive) in experiment [19]. The activity change % (negative = inhibition) in experiment [11] was -0.485% (inactive). In addition, the activation was 2.89% (inactive) in experiment [12] and 3.59% (inactive) in experiment [13].
For `COC(=O)c1ccccc1CS(=O)(=O)NC(=O)Nc1nc(OC)cc(OC)n1`, the Potency entry in [1], in [2], in experiment [20], in experiment [5], in experiment [7] and in experiment [8] was “inactive” each time. The Potency entry in experiment [15] and in experiment [18] was “inactive” each time. Moreover, the max response in experiment [6] was -9.59%; in experiment [9], 1.62%; in experiment [10], -11% (inactive); in experiment [14], -0.343% (inactive); in experiment [16], -5.06% (inactive); in experiment [17], -8.65% (inactive). For the same compound, the max response in experiment [19] was -0.458% (inactive). In addition, the activity change % (negative = inhibition) in experiment [11] was 15.6% (inactive). The activation was -2.78% (inactive) in [12] and -0.954% (inactive) in experiment [13].
For `CCOP(OCC)OCC`, the Potency result in experiment [1], in experiment [2], in experiment [4], in experiment [20], in experiment [7] and in experiment [8] was “inactive” throughout. Further, the Potency entry in experiment [15] and in experiment [18] was “inactive” throughout. In addition, the max response in experiment [6] was -0.591%; in [9] it was -5.06%; in [10], -9.86% (inactive); in experiment [14] it was -2.48% (inactive); in [16], -4.24% (inactive); in experiment [17], 0.538% (inactive). The max response in [19] is 0.674% (inactive). In addition, in experiment [11], the activity change % (negative = inhibition) is 9.21% (inactive). Further, the activation is 0.684% (inactive) in [12] and 1.72% (inactive) in [13].
`COc1ccc(C(O)(c2cncnc2)C2CC2)cc1` (stereo unspecified): the Potency entry in experiment [1], in experiment [2], in experiment [4], in experiment [20], in [5] and in [7] was “inactive” in each case. The Potency entry in experiment [8], in experiment [15] and in experiment [18] was “inactive” each time. For the same compound, the max response is -7.16% in experiment [6]; 8.99% in experiment [9]; 1.16% (inactive) in [10]; -2.81% (inactive) in experiment [14]; -13.4% (inactive) in [16]; -5.84% (inactive) in [17]. For the same compound, in experiment [19], the max response is 3.59% (inactive). Moreover, in experiment [11], the activity change % (negative = inhibition) is -4.75% (inactive). Further, the activation in [12] is -2.74% (inactive); in experiment [13] it was -0.591% (inactive).

These data come from PubChem BioAssay (NCATS).
